Where “and” joins values, the source holds several entries; their conditions need not be identical. Equal entries are not always repeated. This is part of a sample that, as a whole, favours compounds with a hit. Of some 83,000 tested, about 20% had one in any assay.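 In brief: 96-well plates, 48 h treatment, single concentration, percent growth endpoint.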 Calls of active or inactive are those of the source.
The compounds below were run on SW-620 colon (assay: NCI-60 one-dose screen, 48 h (100 = growth as untreated, 0 = no growth, -100 = all killed)). Conditions: 10 µM unless noted.
Procedure: Growth inhibition of the SW-620 human tumor cell line is measured as a screen for anti-cancer activity. Cells are grown in 96 well plates and exposed to the test compound for 48 hours. Compounds are tested at a single concentration, which is 10^-5 M for most compounds. The reported endpoint is percent growth (GI% or GIPRCNT), where numbers from 0 - 100% represent growth inhibition, and numbers from -100% - 0 represent cell death. For example, a value of 40 represents 60% growth inhibition. A value of 0 means no net growth occurred over the course of the experiment. A value of -40 indicates 40% of cells at the beginning of the experiment died by the end of the experiment. A value of -100 means all cells are dead at the end of the experiment.
NCI-60 Human Tumor Cell Lines Screen was performed using the standard one-dose NCI protocol, which is described in more detail at https://dtp.cancer.gov/discovery_development/nci-60/default.htm.
Compounds with GIPRCNT values below 10 were considered active. Activity score was based on GIPRCNT using the following formula: […]
Score is 0 for GIPRCNT values of 100 or above, 50 for GIPRCNT values of 0, and 100 for GIPRCNT values of -100.

How did the growth turn out when `CCN(C)c1ccccc1` was run?
Its growth is 110% (inactive).

For `O=P(O)(O)OC1C(OP(=O)(O)O)C(OP(=O)(O)O)C(OP(=O)(O)O)C(OP(=O)(O)O)C1OP(=O)(O)O.[Cu+2]` (stereo not given), which growth is on record?
Its growth is 95.6% (inactive).

With `CCN(CC)CCNC(=O)c1ccc(NCN2C(=O)NC(c3ccccc3)(c3ccccc3)C2=O)cc1` as the compound, how does the growth read?
The growth was 105% (inactive) and 106% (inactive).

How did the growth turn out when `O=C(Nc1ccccc1)OCC(CN1CCCCC1)OC(=O)Nc1ccccc1` (stereo not given) was run?
The growth was 104% (inactive) and 96.9% (inactive).

`Oc1ccc(O)c(-c2ccccc2)c1` was tested. Which growth did it give?
The growth was 78.7% (inactive).

For `O=[N+]([O-])c1cccc2ccc(N/N=C/c3ccccc3O)nc12`, which growth is on record?
The growth was 21.7% (inactive) and 96.4% (inactive).

For `CC(=O)Oc1cc(C)c(OC(C)=O)c(C)c1C`, which growth is on record?
Its growth is 105% (inactive).

How did the growth turn out when `Oc1cccnc1CN1CCOCC1` was run?
Its growth is 109% (inactive) and 101% (inactive).

For `CCCCNC(=O)c1ccccc1C`, which growth is on record?
Its growth is 104% (inactive).

Which growth does the source give for `NNc1ncnc2cccc(Cl)c12` here?
The growth was 104% (inactive).

With `CC(=O)C[n+]1ccccc1Sc1ccc(Cl)cc1` as the compound, how does the growth read?
The growth was 91.6% (inactive).

Which growth does the source give for `Cc1cc(Cl)nc(Nc2ccccc2)n1` here?
The growth was 104% (inactive).

How did the growth turn out when `Nc1nc(N)c2cc(S(=O)(=O)c3ccccc3)ccc2n1` was run?
Its growth is 21.8% (inactive) and 25.3% (inactive).

`CCCCOC1NC(=O)NC(=O)C1(F)C(=O)OCC` (stereo not given) was tested. Which growth did it give?
The growth was 94.6% (inactive) and 76.7% (inactive).

Which growth does the source give for `COC(=O)c1ccccc1Cl` here?
Its growth is 103% (inactive).

For `O=C(O)C(Cc1ccc(OS(=O)(=O)Cc2ccccc2)cc1)NS(=O)(=O)Cc1ccccc1` (stereo not given), which growth is on record?
The growth was 105% (inactive).

`CC(=O)Oc1cc(C(C)C)c(OCCN(C)C)cc1C` was tested. Which growth did it give?
Its growth is 104% (inactive) and 100% (inactive).

Which growth does the source give for `COc1cc2oc3cc(=O)cc4oc(-c5ccccc5)cc(c2c2c1CCC(c1ccccc1)O2)c43` (stereo not given) here?
The growth was 100% (inactive).

`COC(=O)C(Cc1cn(C(C)=O)c2ccccc12)P(=O)(OC)OC` (stereo not given) was tested. Which growth did it give?
Its growth is 99.5% (inactive).

With `O=C(c1ccccc1)C1(Br)CCCCC1` as the compound, how does the growth read?
The growth was 105% (inactive).

With `COC(=O)CCOc1ccccc1` as the compound, how does the growth read?
The growth was 107% (inactive).

For `O=C1C2=C(Nc3cc(Cl)ccc3N2)OC1c1c[nH]c2ccc(COc3ccccc3)cc12` (stereo not given), which growth is on record?
The growth was 85% (inactive).

With `CC(=O)Oc1ccc(C2(c3ccc(OC(C)=O)cc3)C(=O)Nc3ccccc32)cc1` as the compound, how does the growth read?
Its growth is 98.2% (inactive) and 104% (inactive).

Which growth does the source give for `Cc1onc(-c2c(F)cccc2Cl)c1-c1ncc(-c2ccc(Cl)cc2)o1` here?
Its growth is 37.3% (inactive) and 29.4% (inactive).

Which growth does the source give for `CCCCCCC(C)CC1=C(O)c2ccccc2C(=O)C1=O` (stereo not given) here?
Its growth is 35.4% (inactive).

With `CCOc1ccc(/C=C\C(=O)O)cc1` as the compound, how does the growth read?
The growth was 101% (inactive).

With `O=C1c2cccnc2-c2ncccc21` as the compound, how does the growth read?
Its growth is 109% [100 µM] (inactive).

Which growth does the source give for `CC(=O)/C(N=Nc1ccc(S(=O)(=O)c2ccc(N=N/C(C(C)=O)=C(/C)O)cc2)cc1)=C(\C)O` here?
Its growth is 99.4% (inactive).

How did the growth turn out when `Cc1ccc(S(=O)(=O)n2ccnc2)cc1` was run?
Its growth is 109% (inactive).

For `N=C(N)N1CCc2ccccc2C1`, which growth is on record?
Its growth is 94.5% (inactive) and 88.1% (inactive).

For `O=C(O)c1cc(=O)[nH]c(=O)[nH]1`, which growth is on record?
The growth was 111% (inactive) and 103% (inactive).

`O=[N+]([O-])c1cccc(N=Cc2ccccc2)c1` was tested. Which growth did it give?
Its growth is 117% (inactive).

`CN(C)c1ccc(C(=N)c2ccc(N(C)C)cc2)cc1` was tested. Which growth did it give?
Its growth is 9.98% (active) and 17.7% (inactive).

With `Nc1ccc(Cl)c(S(=O)(=O)O)c1` as the compound, how does the growth read?
The growth was 99.1% (inactive).

With `Cc1cccc(Cl)c1N` as the compound, how does the growth read?
Its growth is 96.9% (inactive).

With `CC1=CC(=O)C=CC1=Nc1ccc(N(C)C)cc1` as the compound, how does the growth read?
Its growth is 105% (inactive).

How did the growth turn out when `Clc1ccc(/C=C/c2ccc3ccccc3n2)cc1` was run?
Its growth is 22.8% (inactive) and 108% (inactive) and 97.1% (inactive).

For `CCOC(C)=N`, which growth is on record?
The growth was 107% (inactive).

How did the growth turn out when `CCC/C(=N/NC(N)=O)c1ccco1` was run?
The growth was 102% (inactive).

`CCC(=O)Oc1ccc(OCc2ccccc2)cc1` was tested. Which growth did it give?
Its growth is 90.2% (inactive) and 79.7% (inactive).

— PubChem BioAssay (NCI)
